Laboratory results taken from PubChem BioAssay (NCATS).
Results filed as inconclusive are left out. A call without a number means that no potency is given here. Activity calls are given as the source filed them. Calls come from the whole dose curve; as a rule, active = well fitted curve in the direction sought with a large enough effect; inconclusive = small, poorly fitted or top-dose-only effect, or another doubt; inactive = no such curve, though single readings can be large; an effect the other way counts as inactive or inconclusive.

Tests used:
[1] = molecular target: Aldehyde dehydrogenase, mitochondrial (Homo sapiens) (UniProt P05091); assay: qHTS for Inhibitors of the Aldehyde Dehydrogenase Family (ALDH2) Primary screen (AID 2061308); note: nearly all actives have a fitted effect of over 55% in size; note: potency is the fitted concentration of half-maximal effect
[2] = molecular target: Retinal dehydrogenase 2 (Homo sapiens) (UniProt O94788); assay: qHTS for Inhibitors of the Aldehyde Dehydrogenase Family (ALDH1A2) Confirmation screens (AID 2061314); note: nearly all actives have a fitted effect of over 65% in size; note: potency is the fitted concentration of half-maximal effect
[3] = molecular target: Retinaldehyde dehydrogenase 3 (Homo sapiens) (UniProt P47895); assay: qHTS for Inhibitors of the Aldehyde Dehydrogenase Family (ALDH1A3) Primary screen (AID 2061315)
[4] = molecular target: Retinaldehyde dehydrogenase 3 (Homo sapiens) (UniProt P47895); assay: qHTS for Inhibitors of the Aldehyde Dehydrogenase Family (ALDH1A3) Validation screen (AID 2061312); note: nearly all actives have a fitted effect of over 45% in size
[5] = BET inhibitor-based combinations targeting novel dependencies in MECOM-rearranged (r) AML: SET-2 cell line (AID 2202231); details: SET-2 AML cells viability, CellTiter-Glo luminescence, 48 h; viability: active compounds read low, concentration not given here; note: potency is the fitted concentration of half-maximal effect; nearly all actives have a fitted effect of over 35% in size
Outline: (§1)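 Here, 11-point titrations of each agent were applied to 500 seeded cells and incubated 48 hr; CellTiter-Glo signal, scaled against DMSO and empty wells, was integrated as AUC, then Z-scored within the individual line.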

[6] = BET inhibitor-based combinations targeting novel dependencies in MECOM-rearranged (r) AML: OCI-AML3 cell line (AID 2202232); details: Potency: OCI-AML3 viability; note: potency is the fitted concentration of half-maximal effect; nearly all actives have a fitted effect of over 35% in size
Outline: as §1

[7] = BET inhibitor-based combinations targeting novel dependencies in MECOM-rearranged (r) AML: HNT-34 cell line (AID 2202234); note: potency is the fitted concentration of half-maximal effect; nearly all actives have a fitted effect of over 35% in size
Outline: (§2)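 Normalized to DMSO and empty-well controls, the luminescence data from CellTiter-Glo after 48 hr drug exposure were fitted across 11 concentrations. Reported metrics are area under the dose-response curve and its Z-transformed form.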

[8] = BET inhibitor-based combinations targeting novel dependencies in MECOM-rearranged (r) AML: UCSD-AML1 cell line (AID 2202235); note: potency is the fitted concentration of half-maximal effect; nearly all actives have a fitted effect of over 40% in size
Outline: as §2

[9] = BET inhibitor-based combinations targeting novel dependencies in MECOM-rearranged (r) AML: AML-191 cell line (AID 2202236; note: potency is the fitted concentration of half-maximal effect; nearly all actives have a fitted effect of over 35% in size)
Outline: as §1

[10] = BET inhibitor-based combinations targeting novel dependencies in MECOM-rearranged (r) AML: AML-194 cell line (AID 2202237; note: potency is the fitted concentration of half-maximal effect; nearly all actives have a fitted effect of over 40% in size)
Outline: as §1

[11] = molecular target: Aldehyde dehydrogenase 1A1 (Homo sapiens) (UniProt P00352); assay: qHTS for Inhibitors of the Aldehyde Dehydrogenase Family (ALDH1A1) Confirmatory screens (AID 2061316); note: nearly all actives have a fitted effect of over 65% in size; note: potency is the fitted concentration of half-maximal effect

In the case of `COc1ccc(C2=Nn3c(nnc3-c3ccc(OC)cc3OC)SC2)cc1`, the Potency [1] is reported as “inactive”, the Potency [2] is reported as “inactive” and the Potency [3] is reported as “inactive”.

For `Cc1[nH]c2ccccc2c1CCNCc1ccc(/C=C/C(=O)NO)cc1`, the Potency [1] was “inactive”, the Potency [4] was “inactive” and the Potency [5] was 0.0833 µM (active). For the same compound, the Potency [6] was 0.0661 µM (active), the Potency [7] was 0.0934 µM (active) and the Potency [8] was 0.0934 µM (active). For the same compound, the Potency [9] was 0.0833 µM (active) and the Potency [10] was 0.105 µM (active).

With `c1nc(NCC2CCCOC2)c2cc(-c3ccc4c(c3)OCO4)ccc2n1` (stereo unspecified) the Potency [1] was “inactive”, the Potency [2] was 11.3 µM (active) and the Potency [3] was “inactive”.

In the case of `Cc1cc(-c2nnc3n2CCCCC3)c(C)n1-c1ccc([N+](=O)[O-])cc1`, the Potency [1] is reported as “inactive”, the Potency [2] is reported as 22.5 µM (active) and the Potency [3] is reported as “inactive”. For the same compound, the Potency [11] was 10.1 µM (active).

For `CCOc1ccc(C(=O)Nc2ccc(-c3nc4ccccc4[nH]3)cc2)cc1[N+](=O)[O-]`, the Potency [1] was “inactive” and the Potency [3] was “inactive”.

In the case of `COc1ccc2c(c1)C=C1Cn3c-2c(C2CCCCC2)c2ccc(cc23)C(=O)NS(=O)(=O)N(C)CCOCCN(C)C1=O`, the Potency [1] is reported as “inactive” and the Potency [3] is reported as “inactive”.

With `COc1ccc(-c2nnc3n2N=C(c2c(OC)cccc2OC)CS3)cc1` the Potency [1] was “inactive” and the Potency [3] was “inactive”.

In the case of `CN(C)CCNc1ncnc2ccc(-c3ccc4c(c3)OCO4)cc12`, the Potency [1] is reported as “inactive” and the Potency [3] is reported as “inactive”.

In the case of `O=C1c2ccccc2NC(c2ccc(-c3ccc(C(F)(F)F)cc3)o2)N1O` (stereo unspecified), the Potency [1] is reported as 4.47 µM (active), the Potency [2] is reported as 22.5 µM (active) and the Potency [3] is reported as “inactive”. The Potency [11] was 7.12 µM (active).

With `CC(C)(C)c1ccc(-c2csc(N3CCC(C(N)=O)CC3)n2)cc1` the Potency [1] was “inactive” and the Potency [3] was “inactive”.

For `O=C(Cc1ccc2ccccc2c1)Nc1nnc(-c2ccncc2)s1`, the Potency [1] was “inactive” and the Potency [3] was “inactive”.

With `O=C1c2ccccc2C(=O)N1c1ccccc1O` the Potency [1] was “inactive” and the Potency [3] was “inactive”.

In the case of `COc1ccc(NC(=O)c2ccc(-c3nc4ccccc4[nH]3)cc2)cc1OC`, the Potency [1] is reported as “inactive” and the Potency [3] is reported as “inactive”.

In the case of `CC1CCC/C=C/C(=O)c2c(O)cc(O)cc2CC(=O)O1` (stereo unspecified), the Potency [1] is reported as “inactive” and the Potency [3] is reported as “inactive”.

For `N#Cc1c(-c2cccc([N+](=O)[O-])c2)no[n+]1[O-]`, the Potency [1] was 7.94 µM (active), the Potency [2] was 5.04 µM (active) and the Potency [3] was “inactive”. For the same compound, the Potency [11] was 12.7 µM (active).

For `CN1CCN(c2cccc(Nc3nn4c(=O)c5ccc(N(C)C)cc5nc4s3)c2)CC1`, the Potency [1] was “inactive”, the Potency [2] was 14.2 µM (active) and the Potency [11] was 11.3 µM (active).

For `O=[S+]([O-])(c1ccc(N2CCOCC2)nc1)N1CCN([S+](=O)([O-])c2c(F)cccc2F)CC1`, the Potency [1] was “inactive” and the Potency [3] was “inactive”.

For `Cc1ccc(-c2nn(CC(=O)N(C)C(C)c3ccco3)c(=O)cc2C)cc1` (stereo unspecified), the Potency [1] was “inactive” and the Potency [3] was “inactive”.

For `COc1cccc(C2=Nn3c(nnc3-c3cc(OC)ccc3OC)SC2)c1`, the Potency [1] was “inactive” and the Potency [3] was “inactive”.

For `N#Cc1nc(Nc2cc(F)cc(F)c2)c2ncn(CCCN3CCCC3)c2n1`, the Potency [1] was “inactive” and the Potency [3] was “inactive”.

In the case of `Cc1cc(C)nc(NC(=S)N2CCN(c3cc(C(F)(F)F)nc(C)n3)CC2)c1`, the Potency [1] is reported as “inactive” and the Potency [3] is reported as “inactive”.

With `c1ccc(CNc2ccc(N3CCOCC3)cc2)cc1` the Potency [1] was “inactive”, the Potency [2] was 12.7 µM (active) and the Potency [11] was 7.98 µM (active).

In the case of `Cc1ccc(S(=O)(=O)NCCC(=O)Nc2nc(-c3ccccc3)cs2)cc1`, the Potency [1] is reported as “inactive” and the Potency [3] is reported as “inactive”.

For `CC(O)(C(=O)C1CC1(CO)COC1OC(CO)C(O)C(O)C1O)C1C(O)CC2C3CC=C4CC(O)CC(O)C4(C)C3C(O)CC21C` (stereo unspecified), the Potency [1] was “inactive” and the Potency [3] was “inactive”.

With `Cc1ccc(OCCn2c(CCNC(=O)c3cccc(Br)c3)nc3ccccc32)cc1` the Potency [1] was “inactive” and the Potency [3] was “inactive”.

For `COc1ccc(S(=O)(=O)Nc2cc(OC)cc3cccnc23)cc1`, the Potency [1] was “inactive”, the Potency [2] was 1.42 µM (active) and the Potency [11] was “inactive”.

In the case of `Cc1ccc(NS(=O)(=O)c2ccc3c(c2)C(Cl)(Cl)C(=O)N3)cc1C`, the Potency [1] is reported as “inactive”, the Potency [2] is reported as 3.18 µM (active) and the Potency [3] is reported as “inactive”. The Potency [11] was 7.12 µM (active).

For `O=C(O)c1ccc(-c2ccc3ncnc(N4CCOCC4)c3c2)o1`, the Potency [1] was “inactive” and the Potency [3] was “inactive”.

For `COc1ccc(NC(=O)C(OC(=O)CNC(=O)c2ccccc2)c2ccccc2)c(C)c1` (stereo unspecified), the Potency [1] was “inactive” and the Potency [3] was “inactive”.

For `CNC(=O)C1=C(C)NC(Nc2nc3ccccc3o2)=NC1c1nn(C)cc1Cl` (stereo unspecified), the Potency [1] was “inactive” and the Potency [3] was “inactive”.

With `O=C(OCC#CCSc1nnc(-c2ccc3ccccc3c2)o1)c1ccc(F)cc1` the Potency [1] was “inactive” and the Potency [3] was “inactive”.

With `O=C(NCC#CCSc1nnc(-c2cccc3ccccc23)o1)c1cccs1` the Potency [1] was “inactive”, the Potency [2] was 12.7 µM (active) and the Potency [3] was “inactive”. The Potency [11] was 8.96 µM (active).

For `O=C(O)c1ccc(S(=O)(=O)N[C@H](Cc2c[nH]c3ccccc23)C(=O)O)cc1`, the Potency [1] was “inactive” and the Potency [3] was “inactive”.

For `O=S(=O)(Nc1nccs1)c1ccc(Nc2nc(-c3ccc(F)cc3)cs2)cc1`, the Potency [1] was “inactive”, the Potency [2] was 14.2 µM (active) and the Potency [3] was “inactive”. The Potency [11] was 11.3 µM (active).
